Compounds with a hit are over-represented: about 1.7% of the library has one in this group of screens.
CHT block – inhibitors of human choline transporter CHT | High affinity choline transporter 1 (Homo sapiens), Q9GZV3 | actives 0.86% (n = 310,000) | B-score at 10 µM | CHT-expressing cells, membrane potential dye, choline response; active compounds read low;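 active = B-score over 3 SD under the library average, and starting fluorescence ratio not unusually high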;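 also: choline stimulus applied at its EC90 after an EC20 pre-addition; B-score computed on integrated fluorescence ratio after choline addition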
Target sequence (Q9GZV3 whole entry, looked up): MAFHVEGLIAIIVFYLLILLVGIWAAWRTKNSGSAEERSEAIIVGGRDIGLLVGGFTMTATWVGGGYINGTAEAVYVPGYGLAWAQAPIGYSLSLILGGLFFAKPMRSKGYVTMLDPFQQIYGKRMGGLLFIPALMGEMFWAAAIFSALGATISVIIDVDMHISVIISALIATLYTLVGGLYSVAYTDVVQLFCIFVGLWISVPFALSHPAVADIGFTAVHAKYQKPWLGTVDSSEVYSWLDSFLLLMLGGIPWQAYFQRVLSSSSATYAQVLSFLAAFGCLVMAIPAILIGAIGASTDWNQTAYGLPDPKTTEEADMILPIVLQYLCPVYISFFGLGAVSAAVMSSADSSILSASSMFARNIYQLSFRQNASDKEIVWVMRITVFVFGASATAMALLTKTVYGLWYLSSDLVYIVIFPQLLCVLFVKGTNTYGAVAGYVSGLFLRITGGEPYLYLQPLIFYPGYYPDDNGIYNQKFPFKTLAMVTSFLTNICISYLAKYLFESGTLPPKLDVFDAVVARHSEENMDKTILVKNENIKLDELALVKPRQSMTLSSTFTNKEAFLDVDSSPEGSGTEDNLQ
beta cell repl – inducers of MIN6 beta-cell proliferation, primary screen, ATP luminescence, uHTS; proliferation, % at 10 µM; AID 2380, 2010; MIN6 cells proliferation, ATPlite luminescence, 48 h; cells starved in 0.2% serum; 100% = growth in 10% serum; actives 0.29% (n = 330,000);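 active = compounds whose signal lies at least 3.5 SD above the mean of all wells on their plate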;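 also: 0% = DMSO-treated cells in low-serum medium and 100% = 10% serum control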
TAG inh – inhibitors of triacylglycerol accumulation, primary screen, cell-based, uHTS, fluorescence, H9c2; actives 0.66% (n = 230,000); inhibition, % at 12.5 µM; AID 651582, 2012; H9c2 cells, Nile Red lipid (TAG) fluorescence; cells loaded with 200 µM oleic acid;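 active = pattern-corrected inhibition of lipid staining of at least 50% with the nuclear-stain viability signal not falling by more than 50%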;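 also: 0% = DMSO wells and 100% = triacsin C control wells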
CHT allo act – CHT positive allosteric modulators, primary screen, cell-based, membrane potential dye, choline EC20 | AID 488977, 2010 | B-score at 10 µM | CHT-expressing cells; active compounds read high; LV-AA mutant CHT in HEK293 cells | actives 0.49% (n = 310,000);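 active = initial fluorescence not abnormally high and integrated response B-score, plate-corrected, over 3 SD above library mean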
CHT block conf – CHT inhibitors, confirmation, cell-based, membrane potential dye, duplicate | shares compounds with CHT block | CHT-expressing cells, choline membrane potential dye; LV-to-AA substituted CHT, HEK293 cells | CHT activity remaining % of control (active compounds read low), % at 10 µM | actives 70% (n = 2,400) | AID 493221, 2011;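 active = choline transporter activity left, mean of duplicates at 10 µM, below buffer-only control mean minus 3 SD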;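 also: depolarization triggered by choline at its EC90 following an EC20 pre-addition; 0% = hemicholinium-3 full block and 100% = buffer-only control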
HEK293 MPD ctr – membrane potential effects in parental HEK293, counter-screen for CHT inhibitor project, cell-based, membrane potential dye. actives 4% (n = 2,400). choline response; active = decrease or increase beyond buffer ±3SD. shares compounds with CHT block. membrane potential ratio readout (active if shifted either direction beyond buffer ±3SD; no single direction) at 10 µM;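 also: parental cells lack the transporter so any hit is non-specific; ratio is peak minus trough fluorescence over baseline after EC90 choline challenge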
The depositor's hits bear a star; i = inactive; nt = not tested or not shown.

SMILES | CHT block | beta cell repl | TAG inh | CHT allo act | CHT block conf | HEK293 MPD ctr
O=C(Cc1ccc(S(=O)(=O)N2CCOCC2)s1)Nc1ccc(N2CCOCC2)cc1 | -5.1* | -1 | -16 | i | i | i
Cc1ccc(C(=O)CC(Nc2ccc(F)cc2)c2ccccc2)cc1 (centres undefined) | i | -2 | nt | i | nt | nt
c1ccc(CNc2nc(NCC3CC3)nc3cc(-c4ccccc4)sc23)cc1 | nt | nt | 21 | nt | nt | nt
COc1ccc(/C=N/NC(=O)COc2cc(C)cc(C)c2)cc1COC(C)=O | i | -1 | nt | i | nt | nt
O=C1C(=O)N(CCc2c[nH]c3ccccc23)C(c2cccnc2)/C1=C(/O)c1ccccc1 (centres undefined) | -6.3* | 1 | nt | i | i | i
O=C(C1CCN(S(=O)(=O)c2ccc(Cl)cc2)CC1)N1CCC1 | i | 3 | 11 | i | nt | nt
CCC(C)NC(=O)CN(c1ccc(Cl)c(Cl)c1)S(C)(=O)=O (centres undefined) | i | 0 | -15 | i | nt | nt
O=C(CSc1nccn1-c1ccc(F)cc1)NCc1ccc(F)cc1 | -5.3* | -4 | -6 | i | 53%* | i
Cc1ccc(N2C(=O)C3C4C=CC(CC4)C3C2=O)c([N+](=O)[O-])c1 (centres undefined) | i | -1 | nt | i | nt | nt
COc1ccc2nc(C)cc(N3CCN(c4ccccc4)CC3)c2c1 | i | 1 | nt | i | nt | nt
O=C(Nc1cccc(C(=O)N2CCCCC2)c1)c1ccccc1Br | -5.2* | -3 | -7 | i | 25%* | i
Cc1ccc(-c2cc(C(=O)NCCCn3ccnc3)c3cc(Br)ccc3n2)o1 | -9.2* | -3 | 7 | i | 24%* | i
O=C(CCC1CCCC1)NCCS(=O)(=O)N1CCN(c2ccc(F)cc2)CC1 | -5.2* | -5 | -12 | i | i | i
O=C(N=c1ccn(-c2nc3ccccc3nc2NS(=O)(=O)c2ccccc2)cc1)c1cccs1 | i | 0 | 6 | i | nt | nt
Cc1nn(C)c(C)c1CN(C)S(=O)(=O)c1ccc2ccccc2c1 | -5.1* | -5 | -79 | i | 51%* | i
CCC(C)(C)C1CCC2(CC1)NC(=O)N(CC(=O)NCCOc1ccccc1)C2=O (centres undefined) | nt | -4 | 10 | nt | nt | nt
CC(C)(C)OC(=O)NCCCCCc1nnc(SCC(N)=O)o1 | -6.3* | -4 | -20 | i | i | i
CCc1ccccc1NC(=O)C1CC(c2ccc(OC)cc2)=NO1 (centres undefined) | -6.3* | 1 | nt | i | 48%* | i
COc1ccc(CCC(=O)N2CCN(c3ccccc3)CC2)cc1OC | i | -1 | nt | i | nt | nt
CCOC(=O)[C@@H]1[C@H]2COc3ccc(Br)cc3[C@@H]2N2C(=O)N(c3ccc(C(F)(F)F)cc3)C(=O)[C@]12C | i | -4 | 26 | i | nt | nt
COc1ccc(S(=O)(=O)N=N/C=C2\C=CC=CN2O)cc1OC | nt | nt | 100 | nt | nt | nt
CCC(=O)Nc1nnc(SCC(=O)NCc2ccc3c(c2)OCO3)s1 | i | 3 | 1 | i | nt | nt
Cc1cccc(C)c1-n1cccc1/C=C1/C(=N)N2C(=NC1=O)SN=C2S(C)(=O)=O | -5.5* | 0 | 7 | i | 50%* | i
Cc1cccc(C2NC(c3cccc(C)c3)C(C)C(=O)C2C)c1 (centres undefined) | i | -2 | nt | i | nt | nt
O=C(Cn1ncc2c1-c1ccccc1OC2)N(Cc1ccco1)C1CCCCC1 | -4.9* | -1 | -20 | i | i | i
SMILES | CHT block | beta cell repl | TAG inh | CHT allo act | CHT block conf | HEK293 MPD ctr
Cc1ccc(NS(=O)(=O)c2cc(Br)cnc2N)c(Cl)c1 | i | 1 | nt | i | nt | nt
Cc1c(NS(=O)(=O)c2ccc3c(c2)OCCO3)cccc1-c1nc2cccnc2s1 | i | -3 | 1 | i | nt | nt
COC(=O)c1ccccc1NC(=O)CSc1nc2cccnc2n1C | -5.9* | -1 | -4 | i | i | i
COc1ccc(CCNc2nc(-c3ccc(O)cc3)cs2)cc1OC | -5* | -5 | nt | i | i | i
Cc1ccc(OCC(O)Cn2c(=N)n(Cc3ccccc3)c3ccccc32)cc1 (centres undefined) | -9* | -6 | nt | i | 51%* | i
CC(C)(C)NCC(O)Cn1cc(C=O)c2ccccc21 (centres undefined) | -5.7* | 0 | 2 | i | 50%* | i
CC1CCCCC1NC(=O)Cn1nnc(-c2ccc(Cl)cc2)n1 (centres undefined) | -6.3* | -2 | nt | i | 66%* | i
O=C1C=C(NCc2ccc3c(c2)OCO3)CC(c2ccccc2)C1 (centres undefined) | i | 1 | nt | i | nt | nt
O=C(Nc1cccc(N=Cc2cc(Br)cc(Br)c2O)c1)c1ccco1 | i | nt | nt | i | nt | nt
COc1ccccc1N1CCN(Cc2cc(=O)c(OCC#N)co2)CC1 | i | 1 | nt | i | nt | nt
C/C(=N\Nc1ccc(C(=O)O)cc1)c1ccc(S(=O)(=O)NCc2ccco2)cc1 | i | 0 | 7 | i | nt | nt
Cc1ccc(NC(=S)Nc2cccc3cnccc23)cc1C | -5.9* | -5 | 36 | i | 54%* | i
CCc1ccc(S(=O)(=O)NCc2cn3cccc(C)c3n2)s1 | -5.4* | -5 | -23 | i | 45%* | i
O=[N+]([O-])c1cc(Cc2ccccc2)cc(C=Nc2ccc(N3CCOCC3)cc2)c1O | -5.9* | nt | nt | i | 66%* | i
C=C1C(=O)O[C@H]2C[C@]3(C)C([C@@H](OC(=O)/C(C)=C/C)[C@H]12)[C@](C)(O)CC[C@H]3O (some centres undefined) | i | -2 | nt | i | nt | nt
Cc1c(NC(=O)COc2c(F)c(F)c(F)c(F)c2F)c(=O)n(-c2ccccc2)n1C | i | 0 | nt | i | nt | nt
O=C(CN1C(=O)c2ccccc2C1=O)Nc1ccc(S(=O)(=O)N2CCOCC2)cc1 | i | -1 | -5 | i | nt | nt
Cc1ccc(-n2c(C)nnc2SCC(=O)N(C)c2c(N)n(Cc3ccccc3)c(=O)[nH]c2=O)cc1 | nt | -1 | -3 | nt | nt | nt
Cc1cc(C)n(CCC(=O)N2CCCC(Nc3ccc(F)cc3)C2)n1 (centres undefined) | i | -5 | 5 | i | nt | nt
COc1cc(C)nc(NC(=S)N(C)C(=O)c2ccccc2)n1 | i | 3 | -3 | i | nt | nt
Cc1ccc(C)c(NC(=O)c2cccc(Oc3ccc([N+](=O)[O-])cc3Cl)c2)c1 | -7.2* | -6 | nt | i | 49%* | i
CCCCn1c(N)c(N(CCC(C)C)C(=O)c2ccc(C)c(S(=O)(=O)N3CCOCC3)c2)c(=O)[nH]c1=O | i | 9 | -8 | i | nt | nt
C=CCCC(=O)N1C[C@H]2CON(C)[C@H]2C[C@H]1c1cccc(N2CCOCC2)c1 | nt | nt | 6 | nt | nt | nt
COc1ccc(OCC(=O)N2CCCC(Nc3ccc(C)c(C)c3)C2)cc1 (centres undefined) | nt | nt | 0 | nt | nt | nt
CCCNc1nc2c(c(=O)n(C)c(=O)n2C)n1CCC(C)C | -6.9* | 0 | nt | i | 46%* | i
O=C(O)C1CCN(c2nc(-c3ccccc3)nc3c2oc2ccccc23)CC1 | -6* | -3 | 4 | i | 63%* | i
